Several values for one entry are separate records, joined by “and”; a condition that tells them apart may be missing. Equal entries are not always repeated. A structure can be active in one record and inactive in another. Activity calls are given as the source filed them. The calls were made as follows: active = hit-call score of the fitted dose curve at least 0.9, where 1 is the maximum; inactive = score below 0.9.
Legend:
[1] = read-out: Interleukin-6 (IL6), IL6 (gene 3569); assay: BSK_CASM3C_IL6: BioMAP Diversity Plus: CASM3C Assay for Interleukin-6 (IL6) Biomarker Activity for (AID 2283040); conditions: primary human coronary artery smooth muscle cells; actives raise or lower the signal
[2] = read-out: Tissue plasminogen activator (tPA), PLAT (gene 5327); assay: BSK_BE3C_tPA: BioMAP Diversity Plus: BE3C Assay for Tissue plasminogen activator (tPA) Biomarker Activity (AID 2283041); conditions: primary human bronchial epithelial cells; actives raise or lower the signal
Method in brief: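 Human primary bronchial epithelial cells were dosed with chemical and tPA biomarker levels measured by ELISA 24 hours later. Activity was fitted bidirectionally against DMSO as negative control and baseline.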

[3] = read-out: Interleukin-8 (IL8), CXCL8 (gene 3576); assay: BSK_CASM3C_IL8: BioMAP Diversity Plus: CASM3C Assay for Interleukin-8 (IL8) Biomarker Activity (AID 2283042); conditions: primary human coronary artery smooth muscle cells; actives raise or lower the signal;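 also: IL-8 protein level quantified by ELISA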
[4] = read-out: Human Leukocyte Antigen - DR isotype (HLADR), HLA-DRA (gene 3122); assay: BSK_CASM3C_HLADR: BioMAP Diversity Plus: CASM3C Assay for Human Leukocyte Antigen - DR isotype (HLADR) Biomarker Activity (AID 2283043); conditions: primary human coronary artery smooth muscle cells; actives raise or lower the signal;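 also: cell-surface HLA-DR protein level quantified by ELISA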
[5] = read-out: Macrophage colony-stimulating factor (MCSF), CSF1 (gene 1435); assay: BSK_CASM3C_MCSF: BioMAP Diversity Plus: CASM3C Assay for Macrophage colony-stimulating factor (MCSF) Biomarker Activity (AID 2283044); conditions: primary human coronary artery smooth muscle cells; actives raise or lower the signal;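 also: M-CSF protein amount quantified by ELISA after 24 h exposure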
[6] = read-out: Low-density lipoprotein receptor (LDLR), LDLR (gene 3949); assay: BSK_CASM3C_LDLR: BioMAP Diversity Plus: CASM3C Assay for Low-density lipoprotein receptor (LDLR) Biomarker Activity (AID 2283045); conditions: primary human coronary artery smooth muscle cells; actives raise or lower the signal;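 also: LDLR protein level on the cell surface quantified by ELISA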
[7] = read-out: Monocyte Chemoattractant Protein-1 (MCP1), CCL2 (gene 6347); assay: BSK_CASM3C_MCP1: BioMAP Diversity Plus: CASM3C Assay for Monocyte Chemoattractant Protein-1 (MCP1) Biomarker Activity (AID 2283046); conditions: primary human coronary artery smooth muscle cells; actives raise or lower the signal;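 also: MCP-1 level quantified by ELISA 24 h after dosing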
[8] = BSK_CASM3C_Proliferation: Cell Proliferation Assessment in the BioMAP Diversity Plus: CASM3C Assay (AID 2283047); conditions: primary human coronary artery smooth muscle cells;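 also: sulforhodamine B total protein stain as relative cell number at 560 nm; sub-confluent cells exposed 48 h before staining; fitted both ways against DMSO so gain or loss of cell number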
[9] = read-out: Monokine induced gamma interferon (MIG), CXCL9 (gene 4283); assay: BSK_CASM3C_MIG: BioMAP Diversity Plus: CASM3C Assay for Monokine induced gamma interferon (MIG) Biomarker Activity (AID 2283048); conditions: primary human coronary artery smooth muscle cells; actives raise or lower the signal;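 also: MIG protein level measured by ELISA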
[10] = read-out: serum amyloid A (SAA), SAA1 (gene 6288); assay: BSK_CASM3C_SAA: BioMAP Diversity Plus: CASM3C Assay for serum amyloid A (SAA) Biomarker Activity (AID 2283049); conditions: primary human coronary artery smooth muscle cells; actives raise or lower the signal;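 also: SAA protein level quantified by ELISA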

Measured: AC50

CC(c1ccc(O)cc1)(c1ccc(O)cc1)c1ccc(O)cc1
inactive: [1] | [3] | [6] | [10]
active: [2] 3.85 µM | [4] 4.44 µM | [5] 3.11 µM | [7] 5.43 µM | [8] 27.2 µM | [9] 5.35 µM

Cc1ccc(O)c(C)c1
active: [1] 1.29 µM | [4] 20.7 µM
inactive: all other assays above

NS(=O)(=O)C(F)(F)C(F)(F)C(F)(F)C(F)(F)C(F)(F)C(F)(F)C(F)(F)C(F)(F)F
active: [2] 45.5 µM and 37 µM | [4] 26.2 µM and 46.2 µM | [5] 31.3 µM and 49 µM | [6] 44.3 µM | [7] 30 µM | [8] 54.4 µM and 50.9 µM | [9] 39.8 µM | [10] 46.8 µM
inactive: [1] | [2] | [3] | [4] | [5] | [6] | [7] | [8] | [9] | [10]

O=C(N[C@H]1CN2CCC1CC2)c1cc2ccoc2cn1
inactive: all assays above

CCSC(=O)N(CC)C1CCCCC1
inactive: all assays above

Cc1cccc(C)c1N
inactive: all assays above

CC(C)(O)C(=O)Nc1ccc([N+](=O)[O-])c(C(F)(F)F)c1
active: [1] 29.1 µM
inactive: all other assays above

CO/C=C(/C(=O)OC)c1ccccc1COc1cccc(C(F)(F)F)n1
active: [1] 5.93 µM | [3] 3.94 µM | [8] 5.66 µM
inactive: all other assays above

CC1=C2C[C@H]3[C@@H](CC=C4C[C@@H](O)CC[C@@]43C)[C@@H]2CC[C@]12O[C@@H]1C[C@H](C)CN[C@H]1[C@H]2C
active: [6] 2.8 µM
inactive: all other assays above

Clc1ccc(C(c2ccccc2Cl)C(Cl)(Cl)Cl)cc1 (centres undefined)
inactive: [1] | [2] | [3] | [9]
active: [4] 17.6 µM | [5] 13.8 µM | [6] 14.3 µM | [7] 23.7 µM | [8] 20.1 µM

O=C(NC(=O)c1cc(F)c(F)cc1Cl)Nc1cc(F)ccc1N1CCC(C(=O)O)CC1
inactive: all assays above

C[C@]12CCC(=O)C=C1CC[C@@H]1[C@@H]2CC[C@@]2(C)[C@H]1CC[C@]2(C)O
inactive: all assays above

CCNc1nc(NC(C)C)nc(SC)n1
inactive: all assays above

CCCCCCCCCC[N+](C)(C)CCCCCCCCCC
active: [1] 4.9 µM | [2] 3.61 µM | [3] 5.54 µM | [4] 4.72 µM | [5] 3.08 µM | [6] 5.09 µM | [7] 4.41 µM | [8] 2.67 µM | [9] 8.03 µM | [10] 5.46 µM

Cc1ccccc1CO[C@@H]1C[C@@]2(C(C)C)CC[C@]1(C)O2
inactive: all assays above

CCCCCCOC(=O)c1ccccc1C(=O)OCCCCCC
inactive: all assays above

O=C(O)C(F)(F)C(F)(F)C(F)(F)C(F)(F)C(F)(F)F
inactive: all assays above

Sc1ccccc1
inactive: all assays above

ClC(Cl)=C(c1ccc(Cl)cc1)c1ccc(Cl)cc1
active: [4] 20 µM | [5] 20 µM | [8] 29.1 µM
inactive: all other assays above

Clc1ccc(C(Cl)(Cl)Cl)cc1
inactive: all assays above

COc1ccc(O)c(C(C)(C)C)c1
active: [3] 5.43 µM | [9] 3.97 µM
inactive: [1] | [2] | [3] | [4] | [5] | [6] | [7] | [8] | [9] | [10]

CCCCCCCCOC(=O)c1ccccc1C(=O)OCCCCCCCC
inactive: all assays above

Oc1c(Cl)c(Cl)c(Cl)c(Cl)c1Cl
inactive: [1] | [3] | [4] | [5] | [6] | [7] | [8] | [9] | [10]
active: [2] 2.56 µM and 7.59 µM | [3] 2.09 µM | [4] 20 µM | [8] 26.7 µM

Cc1cc(-c2ccc(N)c(C)c2)ccc1N
inactive: all assays above

CC(C)(c1ccccc1)c1ccc(O)cc1
active: [2] 29.3 µM | [4] 32.3 µM | [8] 30.5 µM
inactive: all other assays above

CCOP(=S)(OCC)SCSC(C)(C)C
active: [5] 2.51 µM
inactive: all other assays above

O=NN(c1ccccc1)c1ccccc1
inactive: all assays above

O=C(O)C(F)(F)C(F)(F)C(F)(F)C(F)(F)C(F)(F)C(F)(F)C(F)(F)C(F)(F)F
active: [2] 20 µM and 23.6 µM and 21.6 µM
inactive: all other assays above

C[C@]12CCC(=O)C=C1CC[C@@H]1[C@@H]2CC[C@]2(C)C(=O)CC[C@@H]12
active: [6] 4.9 µM
inactive: all other assays above

O=C(O)C(F)(F)C(F)(F)C(F)(F)C(F)(F)C(F)(F)C(F)(F)C(F)(F)C(F)(F)C(F)(F)F
active: [2] 14.9 µM and 14.1 µM and 14.5 µM
inactive: all other assays above

Nc1ccc(-c2ccc(N)cc2)cc1
active: [2] 6.73 µM
inactive: all other assays above

N#Cc1ccc(N(CC(N)=O)CC(F)(F)F)cc1C(F)(F)F
active: [7] 0.335 µM
inactive: all other assays above

CCOC(=O)C(O)(c1ccc(Cl)cc1)c1ccc(Cl)cc1
active: [8] 30 µM
inactive: all other assays above

ClC1=C(Cl)[C@]2(Cl)[C@@H]3[C@@H](Cl)[C@H]4O[C@H]4[C@@H]3C1(Cl)C2(Cl)Cl
active: [8] 12.3 µM
inactive: all other assays above

COS(=O)(=O)OC
inactive: all assays above

CC#Cc1cc(C)nc(Nc2ccccc2)n1
inactive: all assays above

Oc1ccc(C(c2ccc(O)cc2)(C(F)(F)F)C(F)(F)F)cc1
active: [2] 21.8 µM | [8] 20 µM | [10] 37.6 µM
not listed: [6]
inactive: all other assays above

ClC1=C(Cl)[C@]2(Cl)[C@@H]3[C@@H]4C[C@@H]([C@H]5O[C@@H]45)[C@@H]3[C@@]1(Cl)C2(Cl)Cl
active: [10] 0.468 µM
not listed: [8]
inactive: all other assays above

CCC(C)(CC)c1cc(NC(=O)c2c(OC)cccc2OC)on1
inactive: all assays above

CCCN(CCC)N=O
not listed: [4]
inactive: all other assays above

Cc1ccccc1[N+](=O)[O-]
inactive: all assays above

C=CC(=O)NCNC(=O)C=C
inactive: all assays above

Oc1ccc(Cl)cc1Cl
inactive: all assays above

Clc1ccc(Cl)cc1
inactive: all assays above

CC(C)C(=O)OCC(C)(C)C(OC(=O)C(C)C)C(C)C (centres undefined)
inactive: all assays above

Cc1ccccc1O
inactive: all assays above

CCOCCOC(C)=O
inactive: all assays above

O=S(=O)(O)C(F)(F)C(F)(F)C(F)(F)C(F)(F)F
inactive: [1] | [2] | [3] | [4] | [5] | [6] | [7] | [8] | [9] | [10]
active: [10] 0.558 µM

CCC(=O)O[C@H]1CC[C@H]2[C@@H]3CCC4=CC(=O)CC[C@]4(C)[C@H]3CC[C@]12C
active: [8] 20 µM
not listed: [1]
inactive: all other assays above

CN(C)CCO
inactive: all assays above

C=CC(N)=O
active: [7] 0.887 µM
inactive: all other assays above

c1cc2ccc3cccc4ccc(c1)c2c34
active: [6] 9.87 µM
inactive: all other assays above

CCC(C)c1cc([N+](=O)[O-])cc([N+](=O)[O-])c1O (centres undefined)
active: [2] 1.28 µM | [4] 14.6 µM | [8] 33.7 µM
inactive: all other assays above

Nn1cnnc1
inactive: all assays above

Cc1cccc([N+](=O)[O-])c1
inactive: all assays above

O=S(=O)(O)C(F)(F)C(F)(F)C(F)(F)C(F)(F)C(F)(F)C(F)(F)F
inactive: all assays above

c1ccc(-c2ccccc2)cc1
inactive: all assays above

ClC1=C(Cl)[C@]2(Cl)[C@@H]3[C@H]4C[C@H]([C@@H]5O[C@H]45)[C@@H]3[C@@]1(Cl)C2(Cl)Cl
inactive: all assays above

O=C(NC(=O)c1c(F)cccc1F)Nc1cc(Cl)c(OC(F)(F)C(F)F)c(Cl)c1
inactive: all assays above

C1CC2OC2CC1C1CO1 (centres undefined)
inactive: all assays above

CCC(C)(c1ccc(O)cc1)c1ccc(O)cc1
active: [8] 25.5 µM
inactive: all other assays above

Cc1cc(O)ccc1Cl
inactive: all assays above

Cc1cc2c3c(c1)C(c1ccccc1)=N[C@@H](NC(=O)c1ccncc1)C(=O)N3CC2
inactive: all assays above

CCCCCCCCCc1ccc(O)cc1
active: [1] 27.8 µM | [2] 7.58 µM | [3] 33 µM | [4] 31.4 µM | [5] 34.6 µM | [6] 29.3 µM | [7] 31.8 µM | [8] 16 µM | [9] 36.1 µM | [10] 29.8 µM

CN(C)c1nc(=O)n(C2CCCCC2)c(=O)n1C
inactive: all assays above
